Results published in PubChem BioAssay (NCI).
The panel holds about 79,000 compounds, 15% with a hit somewhere; the sample as a whole holds those more often. A number with no mark means an inactive call. Active and inactive are the calls of the source. No stated cut-off is given here; in the data, active means growth inhibition above about 70%; inactive means the rest.

Test: NCI Yeast Anticancer Drug Screen. Data for the CLN2oe strain (AID 163);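 further: 0% = growth of vehicle-only control cultures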
Details: S. cerevisiae CLN2oe strain, stronger effect = higher value
Method: Growth inhibition of yeast strains with defined genetic alterations is measured as a screen for potential anti-cancer activity. Selected strains with alterations in DNA damage repair or cell cycle control were exposed to compounds and growth inhibition was measured relative to vehicle treated controls. The strain used in this assay is CLN2oe

| Structure (SMILES) | growth inhibition (at 1.2 µM) | growth inhibition (at 3.7 µM) | growth inhibition (at 11.0 µM) | growth inhibition (at 33.0 µM) | growth inhibition (at 100.0 µM) |
| --- | --- | --- | --- | --- | --- |
| CC1(C)C(C=O)=CCC1CC(N)=O (stereo not given) | -5% | -2% | -1% | -2% | 12% |
| CCNc1ccc2c(c1)C(=O)N(OS(C)(=O)=O)C2=O | 5% | -6% | 4% | 15% | 40% |
| ClCCn1c(CCl)nc2ccc(Cl)cc21 | 4% | 8% | 34% | 58% | 97% (active) |
| CCCCCCCCN1C(=O)c2ccccc2C1=O | -2% | 0% | -1% | -2% | -1% |
| CC(=O)OCC1OC(O[C@H]2C=C[C@@H](C(=O)OCc3ccccc3)n3c(=O)n(-c4ccccc4)c(=O)n32)C(OC(C)=O)C(OC(C)=O)C1OC(C)=O (stereo not given in full) | 10% | 22% | 24% | 58% | 82% (active) |
| O=NN(CCCl)C(=O)NCCCl | -10% | -5% | -6% | -5% | 0% |
| Cc1ccc(Nc2n[nH]c(=S)s2)cc1 | 11% | 2% | 3% | 40% | 91% (active) |
| CCn1ncc(N=O)c1N | -6% | -5% | 15% | 43% | 53% |
